High-throughput results from PubChem BioAssay.
DT40 TDP1 CPT = DT40-hTDP1 cell growth loss with CPT; Potency, µM (highest dose often 46.2 µM), hits mostly inhibitors; chicken DT40 Tdp1-/-;hTDP1 cells + 20 nM CPT, ATP luminescence, 48 h; actives 12% (n = 420,000); AID 686979; further: nearly all actives have a fitted effect of over 55% in size
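Cell growth measured by CellTiter-Glo luminescence after a minimum 48 h, 37 C compound exposure with 20 nM CPT in Tdp1-knockout DT40 cells stably expressing hTDP1, seeded 400/well; qHTS titration format.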
TGFb inhibitor = TGF-b pathway inhibition; HepG2 CAGA-GFP TGF-b/SMAD3 reporter, GFP fluorescence, 18 h; TGF-beta stimulated, 500 pg/mL final; Potency, µM (doses to about 46.1 µM), actives largely listed as inhibitors; actives 1.2% (n = 410,000); AID 588855; further: nearly all actives have a fitted effect of over 65% in size
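Inhibition of TGF-beta-driven CAGA-GFP reporter expression in HEPG2 cells is measured by cellular GFP fluorescence after 18 h stimulation with 500 pg/mL recombinant TGF-beta in 1% FBS medium at 37 degrees C.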
DT40 TDP1 no CPT = qHTS for Inhibitors of human tyrosyl-DNA phosphodiesterase 1 (TDP1): qHTS in cells in absence of CPT; DT40 Tdp1-/- hTDP1 cells, no CPT, ATP luminescence, 48 h; Potency, µM (top dose mostly 46.2 µM), most hits filed as inhibitors; actives 15% (n = 420,000); further: nearly all actives have a fitted effect of over 55% in size
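Compound effects on proliferation are scored in DT40 Tdp1-/-;hTDP1 cells in the absence of CPT. ATP levels (CellTiter-Glo luminescence) are recorded after a ≥48 hr, 37 °C incubation.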
HT1080 IDH1KD tx = toxicity to HT-1080 IDH1 knockdown cells (counter line) | HT-1080 IDH1 knockdown viability, ATP luminescence, 48 h | Potency, µM (titrated, usually from 46.1 µM), actives largely listed as cytotoxic | actives 2% (n = 360,000) | AID 686971
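Cytotoxicity counter-line: IDH1KD HT-1080, 48 h, CellTiter-Glo. Curves classed by r2, magnitude and activity.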
HT1080-NT tox = kills 2HG-producing HT-1080-NT fibrosarcoma cells. HT-1080-NT fibrosarcoma viability, CellTiter-Glo ATP luminescence, 48 h. Potency, µM (titrated, usually from 46.1 µM), hits mostly cytotoxic. actives 1.6% (n = 360,000). AID 686970;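 further: NT is the 2HG producing partner of a matched IDH1 knockdown line; nearly all actives have a fitted effect of over 55% in size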
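Viability by CellTiter-Glo luminescence after 48 h compound exposure at 37C of HT-1080-NT cells (750/well, RPMI, 5% FBS). % activity scaled between DMSO wells and medium-only wells, then curve-fitted and categorized by curve class.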
HepG2 tox = HepG2 cytotoxicity, counter-screen for TGF-b inhibitors. HepG2 CAGA-GFP viability, ATP luminescence, 18 h. Potency, µM (titrated, usually from 46.1 µM), usual class: cytotoxic. actives 0.76% (n = 410,000)
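CellTiter-Glo luminescence gave cytotoxicity after 18 hours at 37 degrees C. The cells were HepG2 CAGA-GFP in 1% FBS DMEM, stimulated with 500 pg/mL TGF-beta after compound addition. %Activity was normalised to no-cell wells (complete cell-killing) and DMSO (no toxicity), and curves were fitted and classified.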
Numbers stand for hits; i = inactive; ? = inconclusive; nt = not tested or not shown; ! = not active in a repeat; [ ] = dose if it differs, or a comment. Only some compounds are listed: those with a hit (about 17% of all), similar ones and a draw of the others. The call rests on the fitted dose curve; in most records, active means well fitted curve in the direction sought with a large enough effect; inconclusive means small, poorly fitted or top-dose-only effect, or another doubt; inactive means no such curve, though single readings can be large; an effect the other way counts as inactive or inconclusive.

SMILES	DT40 TDP1 CPT	TGFb inhibitor	DT40 TDP1 no CPT	HT1080 IDH1KD tx	HT1080-NT tox	HepG2 tox
Cc1ccc(C)c(Cn2c(=O)n(Cc3ccccc3)c(=O)c3c2c2cc(C)ccc2n3C)c1	i	i	i	nt	nt	i
CCOC(=O)c1cc2c(=Cc3ccc(N(C)C)cc3)c3ccccc3n2[n+]1C	0.58µM	?	0.46µM	8.2µM	?	i
COc1ccccc1[C@H]1C(c2ccc(F)cc2)=NN(c2ccccc2)[C@@H]1CO	18µM	?	?	?	i	i
CC(C)(C)c1ccc(C(=O)Nc2ccc(O)c3c(=O)cc(-c4cccc(Cl)c4)oc23)cc1	5.8µM	i	7.3µM	i	i	i
COc1ccc(-c2noc(CN3CCN(c4ccccc4)CC3)n2)cc1	?	i	i	i	i	i
Cc1ccc(NC(=O)CSc2nc3ccccc3n2CC(=O)N2CCC(C)CC2)cc1C	?	i	18.4µM	nt	nt	i
CC(=O)Nc1ccc(Nc2nc(-c3sc(NC(C)=O)nc3C)cs2)cc1	16µM	i	13µM	i	i	i
CC(C)CC1Nc2ncnc(N3CCN(c4ccccc4)CC3)c2N(Cc2ccc(Br)cc2)C1=O (centres undefined)	16µM	i	18µM	i	i	i
O=C(CNc1ccc(C(F)(F)F)cc1)Nc1cccc(S(=O)(=O)N2CCCC2)c1	i	i	?	i	i	i
COc1cc(OC)cc(C(=O)N/N=C/c2ccc(OC)c(COc3ccc(F)cc3)c2)c1	2.31µM	?	2.91µM	5.17µM	?	i
COc1cccc(N2CCN(C(=O)c3cc4c(=O)n(Cc5ccccc5)ccc4nc3C)CC2)c1	16µM!	i	?	?	?	i
CCOC(=O)N1CCc2c(sc3c2c(=O)n(Cc2ccccc2)c(=O)n3Cc2ccccc2F)C1	?	i	?	i	i	i
O=C(Nc1ccccc1C(=O)Nc1ccccc1C(=O)O)c1ccccc1	?	i	11.6µM	?	?	i
CC[n+]1c(C=C2C=C(C)OC(C)=C2)sc2ccccc21	0.0052µM	i	0.0326µM	?	?	i
CCN(CC)CCn1c(NC(=O)c2ccc(C)cc2)nc2ccccc21	i	i	?	i	?	i
CCCCC(Br)C(=O)Nc1ccc(S(=O)(=O)Nc2cc(C)nc(C)n2)cc1 (centres undefined)	i	i	i	i	i	i
CCOC(=O)c1c(C)[nH]c(C(=O)OCC(=O)NCc2ccc(F)cc2)c1C	i	i	?	i	i	i
O=C(Nc1cccnc1)C1CCCN(S(=O)(=O)c2cccc3nsnc23)C1 (centres undefined)	i	i	?	i	i	i
Cc1ccc(C)c(N2CCN(C(=O)c3nn(C)c4c3CS(=O)(=O)c3ccccc3-4)CC2)c1	23µM	?	23µM	i	i	i
N#CC1=C(N)Oc2n[nH]c(-c3ccccc3)c2C1c1cccnc1 (centres undefined)	i	i	i	i	i	i
COc1ccc(C(=O)NCCc2nnc3ccc(SCC(=O)N4CCCCC4)nn23)cc1	i	i	i	i	i	i
Cc1c(C(=O)N(Cc2cccc(Br)c2)C2CCS(=O)(=O)C2)oc2ccccc12 (centres undefined)	?	?	20.6µM	?	i	i
CCSc1nc2sccc2c(=O)n1-c1ccccc1	i	i	?	i	i	i
CCn1cc(C(=O)O)c(=O)c2cc(F)c(N3CCN(C(=S)NC(=O)c4c(OC)cccc4OC)CC3)cc21	18.4µM	i	25.9µM	i	i	i
Cc1ccc(S(=O)(=O)Nc2cc(C(=O)NCCN3CCCC3)ccc2N2CCCCC2)cc1	20.6µM	i	16.4µM	?	?	i
SMILES	DT40 TDP1 CPT	TGFb inhibitor	DT40 TDP1 no CPT	HT1080 IDH1KD tx	HT1080-NT tox	HepG2 tox
CCCc1cc(C(=O)N2CCCC(C(=O)c3cc(C)c(OC)c(C)c3)C2)n(C)n1 (centres undefined)	i	i	?	i	i	i
CCCOC(=O)c1cccc(NC(=O)c2cccnc2)c1	9.2µM	i	5.8µM	i	i	i
CCCCN(CCCC)CC(O)COc1ccccc1Br (centres undefined)	?	i	16µM	?	i	i
CC(=O)c1ccc(N(C(=O)c2csnn2)C(C(=O)NC2CCCC2)c2ccccc2)cc1 (centres undefined)	i	i	i	i	i	i
COc1ccccc1-n1nnnc1SCC(=O)NC1CCCCC1	i	i	i	i	i	i
Cc1cc(NC(=O)CSc2ncc(C(=O)Nc3ccccc3)c(=O)n2C)no1	i	i	i	nt	nt	i
Cc1ccc(NC(=O)COc2ccc(N(C)C(=O)C(C)(C)C)cc2)cc1S(=O)(=O)N1CCCCC1	8.2µM	?	2.3µM	i	i	i
N#C/C(=C\c1ccc[nH]1)S(=O)(=O)c1ccccc1	i	?	i	i	i	i
CCCN(CCC)C(=O)CSc1nc2n[nH]c(C)c2c(=N)n1-c1ccc(OC)cc1	13µM	i	10.3µM	i	i	i
Cc1ccc(C)c(NC(=O)CN(C)C(=O)CN2C(=O)NC3(CCc4ccccc43)C2=O)c1 (centres undefined)	9.2µM	i	8.2µM	i	i	i
CC(=O)Nc1ccc(Nc2ccc([N+](=O)[O-])cn2)cc1	?	i	9.2µM	i	i	i
N#CCC(=O)Nc1ccc(C(=O)OCC(=O)c2ccc3c(c2)NC(=O)CO3)cc1	i	i	i	i	i	i
Cc1sc(NC(=O)CN2CCCC2)nc1-c1ccc2c(c1)CCN2C(=O)c1ccc(F)cc1	?	i	18µM	?	i	i
Cc1ccc(Cl)cc1NC(=O)C(Cc1ccccc1)N1C(=O)C2C3CCC(C3)C2C1=O (centres undefined)	?	i	15µM	i	i	i
COCCCNC(=O)C[C@H]1C[C@H](C(=O)N(C(C)C)C(C)C)[C@@]2(C)c3[nH]c4cc(-c5ccco5)ccc4c3CCN2C1=O	16µM	11µM	23µM	i	i	i
CCCN1CCN(C(=O)c2cc(COc3ccc(F)c(F)c3)on2)CC1	i	i	i	i	i	i
CC(=O)Nc1ccc(OCC(=O)N2CCC(Cc3ccccc3)CC2)cc1	i	i	i	i	i	i
COc1ccc(C)cc1-n1c(SCC(=O)NC2CC2)nc2ccccc2c1=O	18µM	i	?	i	i	i
COc1cccc(/C=C/c2ccc3ccccc3[n+]2C)c1OC	?	i	?	nt	nt	i
Cc1ncsc1CCOC(=O)C1C2CC3CC(C2)CC1C3 (centres undefined)	?	i	23µM	?	i	i
O=C(NCCCN1CCCC1=O)C1CCN(S(=O)(=O)c2ccccc2)CC1	i	?	i	i	i	i
